# Values joined by “and” are separate entries in the source; they are usually repeats but may differ in a detail not shown here. Identical values can stand only once. The panel holds about 83,000 compounds, 20% with a hit somewhere; the sample as a whole holds those more often.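 Results are percent growth after 48 hours of single-concentration exposure. 100 means growth as in untreated cells, lower positive values show inhibition; negative values down to -100 show cell death.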 Values without a mark were called inactive. Active and inactive are the calls of the source. How the source made its calls: active means growth percent below 10; inactive means the rest.
# Test system: HL-60(TB) leukemia
# Assay: NCI-60 one-dose screen, 48 h (100 = growth as untreated, 0 = no growth, -100 = all killed)
# Conditions: 10 µM unless noted
row,SMILES,growth
1,O=c1c2cc(F)ccc2sc2c(Nc3ccncc3)nc3ccccc3c12,6.35% (active)
2,COc1ccc(C2SC(C)C(=O)N2CCc2cccs2)cc1OC (stereo unspecified),74.5%
3,CC(=O)N1N=C(c2cccc(Nc3ccncc3)c2)CC1c1ccccc1 (stereo unspecified),78.9%
4,Clc1cc(Cl)cc(-c2ccc(-c3ccc(/C=N/NC4=NCCN4)cc3)s2)c1,19.6%
5,O=C(c1nn(-c2ccccc2)c2c1CC(NCc1ccc(F)cc1)CC2)N1CCCCC1 (stereo unspecified),86.6%
6,CC1(C)OC(=O)C(=Cc2ccc(C#N)cc2)C(=O)O1,93.3% and 88.8%
7,O=C(Nc1ccc(Br)cc1)c1cc(Br)ccc1O,-18.4% (active) and -60% (active)
8,Nc1n[nH]c2cccc(C#Cc3cccc(C(=O)Nc4cc(C(F)(F)F)cc(C(F)(F)F)c4)c3)c12,39.7%
9,Cn1c(=O)c2[nH]c(N/N=C/c3ccccc3Br)nc2n(C)c1=O,106%
10,S=C(S)N1CCCC1,114% and 110%
11,O=C(Cn1c(=O)sc2nc3ccccc3nc21)Nc1ncc(Cc2cccc(Cl)c2Cl)s1,98.3%

# — PubChem BioAssay (NCI)
